About 7,900 targets were measured; listed, in parts, are those with a hit and a random draw of the rest. About 0.6% of all pairs of compound and target were hits. Values without a mark were called inactive.

UniProt O43847, sequence (O43847 whole entry, looked up): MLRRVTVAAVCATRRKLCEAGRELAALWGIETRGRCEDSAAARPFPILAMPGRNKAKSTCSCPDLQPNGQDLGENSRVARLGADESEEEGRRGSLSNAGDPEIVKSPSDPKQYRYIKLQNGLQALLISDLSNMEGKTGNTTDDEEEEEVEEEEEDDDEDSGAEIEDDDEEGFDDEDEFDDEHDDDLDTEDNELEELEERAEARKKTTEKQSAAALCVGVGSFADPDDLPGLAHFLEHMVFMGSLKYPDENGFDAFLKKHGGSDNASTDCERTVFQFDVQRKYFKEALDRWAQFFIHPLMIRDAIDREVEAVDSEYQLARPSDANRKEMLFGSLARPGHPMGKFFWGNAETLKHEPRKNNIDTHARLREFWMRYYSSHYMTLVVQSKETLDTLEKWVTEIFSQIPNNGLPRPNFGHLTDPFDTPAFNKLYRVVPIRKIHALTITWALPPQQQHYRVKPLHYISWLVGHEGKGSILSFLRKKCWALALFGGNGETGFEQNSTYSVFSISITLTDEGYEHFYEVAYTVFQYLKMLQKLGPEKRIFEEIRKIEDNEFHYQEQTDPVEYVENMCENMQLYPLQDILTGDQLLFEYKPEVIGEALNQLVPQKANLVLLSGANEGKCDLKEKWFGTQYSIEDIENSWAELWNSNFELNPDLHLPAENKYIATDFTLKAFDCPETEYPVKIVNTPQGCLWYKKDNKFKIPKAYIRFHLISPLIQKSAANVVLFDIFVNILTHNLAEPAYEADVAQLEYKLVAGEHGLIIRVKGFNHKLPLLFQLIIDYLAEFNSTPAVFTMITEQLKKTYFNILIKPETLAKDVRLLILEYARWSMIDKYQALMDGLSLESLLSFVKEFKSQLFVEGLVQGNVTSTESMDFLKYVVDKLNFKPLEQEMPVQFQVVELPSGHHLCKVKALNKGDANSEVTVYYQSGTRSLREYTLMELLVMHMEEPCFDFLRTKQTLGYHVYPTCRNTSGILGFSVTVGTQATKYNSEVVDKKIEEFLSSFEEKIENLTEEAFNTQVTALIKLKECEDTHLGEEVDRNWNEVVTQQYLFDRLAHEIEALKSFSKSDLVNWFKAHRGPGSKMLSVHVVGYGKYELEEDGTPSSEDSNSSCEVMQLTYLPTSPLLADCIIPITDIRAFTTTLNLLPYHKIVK
UniProt P46087, sequence (P46087 whole entry, looked up): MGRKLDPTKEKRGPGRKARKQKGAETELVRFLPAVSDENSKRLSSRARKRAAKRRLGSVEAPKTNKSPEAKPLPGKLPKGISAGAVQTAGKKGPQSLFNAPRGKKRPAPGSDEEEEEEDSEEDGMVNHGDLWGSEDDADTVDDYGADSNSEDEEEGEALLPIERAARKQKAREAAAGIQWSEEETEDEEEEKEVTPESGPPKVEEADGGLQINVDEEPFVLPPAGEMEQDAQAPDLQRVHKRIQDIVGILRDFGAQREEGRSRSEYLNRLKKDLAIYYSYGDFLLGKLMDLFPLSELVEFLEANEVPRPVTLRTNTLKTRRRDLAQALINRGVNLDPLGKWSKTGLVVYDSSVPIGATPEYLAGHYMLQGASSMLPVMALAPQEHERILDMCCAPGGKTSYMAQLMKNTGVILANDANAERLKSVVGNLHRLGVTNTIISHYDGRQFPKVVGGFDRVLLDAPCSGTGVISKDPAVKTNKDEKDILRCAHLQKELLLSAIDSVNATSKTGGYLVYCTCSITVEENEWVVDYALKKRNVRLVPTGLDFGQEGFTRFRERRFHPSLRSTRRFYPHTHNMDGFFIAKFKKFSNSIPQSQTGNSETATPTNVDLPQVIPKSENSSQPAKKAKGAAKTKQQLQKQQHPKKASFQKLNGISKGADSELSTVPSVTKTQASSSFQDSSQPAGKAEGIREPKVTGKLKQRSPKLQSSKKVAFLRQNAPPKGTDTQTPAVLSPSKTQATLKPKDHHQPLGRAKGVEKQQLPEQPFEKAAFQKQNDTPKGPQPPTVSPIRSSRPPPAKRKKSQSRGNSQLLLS
UniProt Q13952, sequence (Q13952 whole entry, looked up): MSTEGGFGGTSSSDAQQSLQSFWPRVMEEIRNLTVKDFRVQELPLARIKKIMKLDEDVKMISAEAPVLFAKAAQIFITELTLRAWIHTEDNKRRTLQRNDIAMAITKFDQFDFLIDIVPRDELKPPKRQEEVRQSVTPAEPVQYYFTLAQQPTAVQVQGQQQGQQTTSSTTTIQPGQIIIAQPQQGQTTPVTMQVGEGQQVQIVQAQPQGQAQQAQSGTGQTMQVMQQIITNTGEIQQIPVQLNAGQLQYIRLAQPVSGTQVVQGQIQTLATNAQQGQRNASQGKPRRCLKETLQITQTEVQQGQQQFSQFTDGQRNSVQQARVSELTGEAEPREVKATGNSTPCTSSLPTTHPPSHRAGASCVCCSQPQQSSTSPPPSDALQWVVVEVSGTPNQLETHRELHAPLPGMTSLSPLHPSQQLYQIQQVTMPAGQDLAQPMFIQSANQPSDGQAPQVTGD
UniProt Q96MF7, sequence (Q96MF7 whole entry, looked up): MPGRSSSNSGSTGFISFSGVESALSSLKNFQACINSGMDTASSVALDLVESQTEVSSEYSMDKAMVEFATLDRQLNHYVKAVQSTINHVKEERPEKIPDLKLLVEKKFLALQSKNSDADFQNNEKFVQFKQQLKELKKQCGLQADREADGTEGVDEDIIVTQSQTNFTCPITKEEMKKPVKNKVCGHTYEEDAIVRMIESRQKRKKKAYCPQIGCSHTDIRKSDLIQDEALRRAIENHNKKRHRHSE
UniProt Q9BPX3, sequence (Q9BPX3 whole entry, looked up): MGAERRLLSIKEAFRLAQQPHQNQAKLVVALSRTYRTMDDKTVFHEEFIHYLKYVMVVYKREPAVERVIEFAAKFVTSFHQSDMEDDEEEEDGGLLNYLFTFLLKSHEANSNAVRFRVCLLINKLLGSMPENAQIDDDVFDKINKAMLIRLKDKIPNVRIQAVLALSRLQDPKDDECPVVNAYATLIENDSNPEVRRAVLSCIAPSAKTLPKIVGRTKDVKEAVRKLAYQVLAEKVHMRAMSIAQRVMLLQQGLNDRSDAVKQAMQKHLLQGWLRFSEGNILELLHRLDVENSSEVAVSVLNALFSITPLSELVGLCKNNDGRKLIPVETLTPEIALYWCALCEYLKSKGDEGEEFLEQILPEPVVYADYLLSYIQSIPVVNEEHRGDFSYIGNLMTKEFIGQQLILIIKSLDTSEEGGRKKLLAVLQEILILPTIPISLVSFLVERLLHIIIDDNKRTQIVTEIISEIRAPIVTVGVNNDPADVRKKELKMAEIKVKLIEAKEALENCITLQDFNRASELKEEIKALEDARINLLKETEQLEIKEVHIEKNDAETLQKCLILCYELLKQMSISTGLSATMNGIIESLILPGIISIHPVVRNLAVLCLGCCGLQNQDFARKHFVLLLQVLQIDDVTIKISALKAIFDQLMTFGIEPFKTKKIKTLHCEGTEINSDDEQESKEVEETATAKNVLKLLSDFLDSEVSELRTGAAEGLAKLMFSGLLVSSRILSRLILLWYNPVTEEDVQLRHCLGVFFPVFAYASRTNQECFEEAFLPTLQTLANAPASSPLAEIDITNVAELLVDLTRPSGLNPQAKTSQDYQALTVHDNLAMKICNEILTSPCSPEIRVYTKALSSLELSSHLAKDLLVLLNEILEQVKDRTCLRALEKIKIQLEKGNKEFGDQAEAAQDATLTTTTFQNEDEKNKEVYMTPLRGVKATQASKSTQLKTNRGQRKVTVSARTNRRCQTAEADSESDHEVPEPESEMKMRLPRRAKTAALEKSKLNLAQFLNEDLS
UniProt Q16621, sequence (Q16621 whole entry, looked up): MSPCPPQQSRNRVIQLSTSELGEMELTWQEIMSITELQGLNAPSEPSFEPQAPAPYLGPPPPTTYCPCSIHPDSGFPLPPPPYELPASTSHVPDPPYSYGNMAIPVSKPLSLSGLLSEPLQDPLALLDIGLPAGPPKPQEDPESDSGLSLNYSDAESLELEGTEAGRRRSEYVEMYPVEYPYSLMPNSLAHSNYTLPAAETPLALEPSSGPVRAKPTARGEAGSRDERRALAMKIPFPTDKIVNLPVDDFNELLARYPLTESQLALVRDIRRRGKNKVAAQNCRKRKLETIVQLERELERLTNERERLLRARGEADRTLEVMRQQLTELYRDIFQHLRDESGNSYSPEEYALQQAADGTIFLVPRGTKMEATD
UniProt P55209, sequence (P55209 whole entry, looked up): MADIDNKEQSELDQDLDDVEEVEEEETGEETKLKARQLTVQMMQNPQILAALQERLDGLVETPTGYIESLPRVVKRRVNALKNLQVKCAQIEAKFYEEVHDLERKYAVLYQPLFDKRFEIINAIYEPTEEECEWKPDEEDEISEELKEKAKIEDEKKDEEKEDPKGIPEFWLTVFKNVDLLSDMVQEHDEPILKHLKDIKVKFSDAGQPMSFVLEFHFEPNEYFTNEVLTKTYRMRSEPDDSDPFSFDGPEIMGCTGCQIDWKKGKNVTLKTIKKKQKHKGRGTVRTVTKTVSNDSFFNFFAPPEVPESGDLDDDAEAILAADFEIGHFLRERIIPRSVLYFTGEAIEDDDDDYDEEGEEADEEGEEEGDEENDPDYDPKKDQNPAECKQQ
UniProt O43181, sequence (O43181 whole entry, looked up): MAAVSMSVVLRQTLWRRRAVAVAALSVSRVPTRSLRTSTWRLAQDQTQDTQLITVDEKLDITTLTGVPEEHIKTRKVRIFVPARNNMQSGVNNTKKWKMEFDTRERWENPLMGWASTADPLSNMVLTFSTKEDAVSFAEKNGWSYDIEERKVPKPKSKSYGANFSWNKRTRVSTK
UniProt Q8WV92, sequence (Q8WV92 whole entry, looked up): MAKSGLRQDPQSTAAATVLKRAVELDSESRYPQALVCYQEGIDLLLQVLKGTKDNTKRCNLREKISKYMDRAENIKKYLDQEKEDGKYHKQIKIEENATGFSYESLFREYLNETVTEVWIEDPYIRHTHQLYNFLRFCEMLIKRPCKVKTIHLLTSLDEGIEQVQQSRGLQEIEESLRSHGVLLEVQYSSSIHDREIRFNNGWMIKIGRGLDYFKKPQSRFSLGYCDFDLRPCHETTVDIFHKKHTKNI
UniProt O00483, sequence (O00483 whole entry, looked up): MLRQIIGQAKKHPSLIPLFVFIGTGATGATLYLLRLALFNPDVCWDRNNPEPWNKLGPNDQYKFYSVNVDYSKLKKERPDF

Compound in the first assay: C1=CC(=C(C=C1Cl)C2=NC3=NC=CN=C3C(=N2)NC4=CC=NC=C4)F
Kind of assay: log2 fold change, soluble protein after heating vs DMSO (PISA); higher = thermal stabilisation; K562 cells, 10 uM, 30 min; active = over 0.2 and 3.5 SD of the protein, either way, in both replicates (recomputed). An outline of the steps: (§1)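 K562 cells (2×10^6 cells/mL) were treated with 10 μM compound for 30 min, and aliquots were heated for 3 min over 48°C-58°C. Pooled aliquots were extracted in PBS with 0.5% NP-40 at 4°C, and the supernatant after 21,000xg for 90 min was measured by TMTpro 16plex LC-MS/MS with channel sums equalised. Reported thermal stability, relative to control samples and from duplicates, is a log2 fold change.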
In the case of MNAT1 (UniProt P51948), the log2 fold change is -0.066.
The same measure, in the same setting: with NUDT1 (UniProt P36639) the figure was 0.135.
In the case of OGFR (UniProt Q9NZT2), the log2 fold change is -0.011.
With MT-ND4 (UniProt P03905), the log2 fold change is 0.053.
MTFR1L (UniProt Q9H019): the log2 fold change is -0.202.
Still for that read-out and setting: with MRPS15 (UniProt P82914) the figure was -0.119; with NCAPG (UniProt Q9BPX3), 0.013; with MITD1 (UniProt Q8WV92), 0.148.
The same measure, in the same setting: under NPC1 (UniProt O15118) stands -0.004.
Take MRPS12 (UniProt O15235): the log2 fold change is -0.13.
MORC3 (UniProt Q14149): the log2 fold change was 0.171.
On the same count and under the same terms, under NRDC isoform 2 (UniProt O43847) stands 0.012; under NARS2 (UniProt Q96I59), 0.07; under MSTO1 (UniProt Q9BUK6), 0.075.
Same read-out and setting: with NECTIN2 (UniProt Q92692) the figure was 0.064; with NEDD4L (UniProt Q96PU5), -0.078; with NA, A0A0B4J2A0, 0.065.
Regarding NUCKS1 (UniProt Q9H1E3), the log2 fold change is -0.002.
The same measure, in the same setting: with MRPS9 (UniProt P82933) the figure was -0.087; with NFYC (UniProt Q13952), 0.016.
The same measure, in the same setting: under MTMR14 (UniProt Q8NCE2) stands 0.047.
The same measure, in the same setting: under NSMCE2 (UniProt Q96MF7) stands -0.078; under NOP53 (UniProt Q9NZM5), -0.231.
For MRPL47 (UniProt Q9HD33), the log2 fold change is -0.098.
On to MRPL50 (UniProt Q8N5N7), for which the log2 fold change was 0.048.
As for NDUFA4 (UniProt O00483), the log2 fold change was 0.258.
The same measure, in the same setting: under NDUFS4 (UniProt O43181) stands -0.004.
The same measure, in the same setting: under MRPS16 (UniProt Q9Y3D3) stands -0.025; under NAP1L1 (UniProt P55209), 0.036; under OXA1L (UniProt Q15070), -0.005.
Same read-out and setting: with MSH6 (UniProt P52701) the figure was 0.096; with NMD3 (UniProt Q96D46), 0.052.
With NDUFS8 (UniProt O00217), the log2 fold change is 0.023.
Same read-out and setting: under NOP2 isoform 4 (UniProt P46087) stands -0.349; under NEU1 (UniProt Q99519), -0.027; under MRPS31 (UniProt Q92665), -0.032.
Same read-out and setting: under NCAPD2 (UniProt Q15021) stands 0.005; under MLX (UniProt Q9UH92), -0.057; under NFE2 (UniProt Q16621), -0.025.

Compound in another assay: C1=CC(=CC=C1C2=NC3=C(N2)C=C(C=C3)C(=O)N)OC4=CC=C(C=C4)Cl
The assay is described as above. An outline of the steps: as §1
For MNAT1 (UniProt P51948), the log2 fold change was 0.012.
NUDT1 (UniProt P36639): the log2 fold change was -0.068.
On the same count and under the same terms, under OGFR (UniProt Q9NZT2) stands 0.107; under MT-ND4 (UniProt P03905), -0.028.
The same measure, in the same setting: under MTFR1L (UniProt Q9H019) stands 0.064.
For MRPS15 (UniProt P82914), the log2 fold change was 0.089.
As to NCAPG (UniProt Q9BPX3), the log2 fold change is -0.03.
As for MITD1 (UniProt Q8WV92), the log2 fold change was 0.037.
Regarding NPC1 (UniProt O15118), the log2 fold change was 0.025.
Same read-out and setting: with MRPS12 (UniProt O15235) the figure was 0.095; with MORC3 (UniProt Q14149), 0.035.
Same read-out and setting: under NRDC isoform 2 (UniProt O43847) stands -0.024; under NARS2 (UniProt Q96I59), 0.008.
For the target MSTO1 (UniProt Q9BUK6), the log2 fold change was -0.044.
On the same count and under the same terms, under NECTIN2 (UniProt Q92692) stands -0.006; under NEDD4L (UniProt Q96PU5), 0.005.
Consider NA, A0A0B4J2A0, for which the log2 fold change is -0.009.
On the same count and under the same terms, with NUCKS1 (UniProt Q9H1E3) the figure was -0.029; with MRPS9 (UniProt P82933), 0.137; with NFYC (UniProt Q13952), -0.006.
The same measure, in the same setting: with MTMR14 (UniProt Q8NCE2) the figure was 0.037; with NSMCE2 (UniProt Q96MF7), 0.009; with NOP53 (UniProt Q9NZM5), 0.005.
In the case of MRPL47 (UniProt Q9HD33), the log2 fold change is 0.096.
Consider MRPL50 (UniProt Q8N5N7), for which the log2 fold change is 0.004.
Same read-out and setting: with NDUFA4 (UniProt O00483) the figure was 0.042; with NDUFS4 (UniProt O43181), 0.07; with MRPS16 (UniProt Q9Y3D3), 0.159.
With NAP1L1 (UniProt P55209), the log2 fold change is 0.035.
For OXA1L (UniProt Q15070), the log2 fold change was 0.012.
In the case of MSH6 (UniProt P52701), the log2 fold change is 0.002.
As to NMD3 (UniProt Q96D46), the log2 fold change is 0.023.
Same read-out and setting: under NDUFS8 (UniProt O00217) stands 0.033; under NOP2 isoform 4 (UniProt P46087), -0.064.
Still for that read-out and setting: with NEU1 (UniProt Q99519) the figure was 0.101.
For the target MRPS31 (UniProt Q92665), the log2 fold change is 0.105.
The same measure, in the same setting: under NCAPD2 (UniProt Q15021) stands -0.05; under MLX (UniProt Q9UH92), 0.062; under NFE2 (UniProt Q16621), -0.001.

The record behind these values is the supplement of paper PMC10849652.
